Laboratory results published in PubChem BioAssay (EPA / NIEHS).
Results filed as inconclusive are left out. Calls of active or inactive are those of the source. The calls were made as follows, unless noted: active = hit-call score of the fitted dose curve at least 0.9, where 1 is the maximum; inactive = score below 0.9.

Key:
[1] = ACEA_ER_80hr: ACEA Biosciences xCELLigence Real-Time Cell Analysis on Estrogen Receptor Agonism for Proliferation (AID 2282667; active = hit-call score of the fitted dose curve at least 0.9, where 1 is the maximum); details: T47D proliferation, impedance (xCELLigence), 80 h
In short: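 Real-time impedance growth kinetics of human T-47D breast cells read 80 h after dosing, gain-of-signal fitted relative to DMSO. Compounds: 1:4 serial series, top final concentration 100 uM, n = 2.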

[2] = APR_HepG2_CellCycleArrest_24hr: Apredica 24-hour HepG2 Assay for Cell Cycle Arrest (AID 2282905); details: imaging, actives raise or lower the signal;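 also: cell cycle arrest scored as ratio of 2N to 4N nuclear DNA content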
In short: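 Step one: dose HepG2 with test compounds, 0.39–200 uM, 0.5% DMSO, 24 hr. Step two: fix, permeabilize, stain nuclei with Hoechst 33342. Step three: image six fields per well at 20x, quantify DNA content, fit bidirectionally relative to DMSO.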

[3] = APR_HepG2_NuclearSize_24hr: Apredica 24-hour HepG2 Assay for Nuclear Size (AID 2282907); details: high-content imaging, actives raise or lower the signal
In short: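 After fixation and permeabilization, 24-hr-treated HepG2 cells were stained with Hoechst 33342 and imaged on an ArrayScan (20x). Doses spanned 0.39–200 uM in duplicate. Nuclear diameter changes in either direction were fitted relative to 0.5% DMSO controls.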

[4] = APR_HepG2_CellLoss_24hr: Apredica 24-hour HepG2 Assay for Cell Loss (AID 2282908); details: high-content imaging;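 as to AC50: fit in both directions so a hit may be cell loss or gain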
In short: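 Duplicate wells received compound at ten concentrations (0.39–200 uM; final DMSO 0.5% v/v). After fixation with formaldehyde, nuclei stained with Hoechst 33342 were imaged at 20x. Loss or gain of cell count was fitted relative to DMSO controls.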

[5] = APR_HepG2_MicrotubuleCSK_24hr: Apredica 24-hour HepG2 Assay for Microtubule CSK Stabilty (AID 2282909); details: HepG2 microtubule cytoskeleton imaging, actives raise or lower the signal
In short: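 Microtubule stability is scored from tubulin immunofluorescence in fixed HepG2 cells imaged at 20x. Cells receive ten compound concentrations up to 200 uM for 24 h; taxol and DMSO serve as positive and negative controls.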

[6] = APR_HepG2_MitoticArrest_24hr: Apredica 24-hour HepG2 Assay for Mitotic Arrest (AID 2282910); details: high-content imaging, actives raise or lower the signal
In short: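 Treatment lasted 24 hr in the human HepG2 line at 0.39–200 uM, solvent held at 0.5% DMSO. Fixed cells were stained with Hoechst 33342 and anti-phospho-histone H3, imaged at 20x, and analysed by gain- or loss-of-signal fitting against DMSO.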

[7] = APR_HepG2_MitoMembPot_24hr: Apredica 24-hour HepG2 Assay for Mitochondrial Membrane Potential (AID 2282911); details: imaging, actives raise or lower the signal
In short: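 Mitochondrial membrane potential imaged via MitoTracker Red CMXRos (250 nM, 30 min pre-fixation) in fixed HepG2 cells with Hoechst nuclear identification. Ten concentrations 0.39–200 uM, 24 h treatment, 0.5% DMSO; CCCP as positive control.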

[8] = APR_HepG2_MitoMass_24hr: Apredica 24-hour HepG2 Assay for Mitochondrial Mass (AID 2282912); details: high-content imaging, actives raise or lower the signal
In short: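 Readout: fluorescence of MitoTracker Red CMXRos (250 nM, added 30 min pre-fixation) in fixed HepG2 cells imaged by HCS. Exposure lasted 24 hr at 0.39–200 uM; increases and decreases were both fitted relative to DMSO.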

[9] = APR_HepG2_p53Act_24hr: Apredica 24-hour HepG2 Assay for p53 Activation (AID 2282913); details: high-content imaging, actives raise or lower the signal;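 also: p53 protein immunofluorescence averaged per cell in HepG2 with Hoechst nuclei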
In short: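 Fluorescence imaging of formaldehyde-fixed HepG2 cells labelled for p53 and with Hoechst, 24 h after dosing (0.39–200 uM, duplicate wells, 0.5% v/v DMSO). Signal fitted in both directions relative to DMSO.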

[10] = APR_HepG2_CellCycleArrest_72hr: Apredica 72-hour HepG2 Assay for Cell Cycle Arrest (AID 2282914); details: high-content imaging, actives raise or lower the signal
In short: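 Read-out: nuclear DNA content from Hoechst 33342 high-content imaging (20x, six fields/well) after 3.7% formaldehyde fixation, fitted bidirectionally against DMSO. Treatment was 72 h in HepG2, ten concentrations 0.39–200 uM, duplicate, 0.5% DMSO.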

[11] = APR_HepG2_CellLoss_72hr: Apredica 72-hour HepG2 Assay for Cell Loss (AID 2282915); details: high-content imaging
In short: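 HepG2 cells were exposed for 72 hr to compounds at 0.39–200 uM (ten concentrations, duplicate) in 0.5% v/v final DMSO. Nuclei were stained with Hoechst 33342 after 3.7% formaldehyde fixation, imaged at 20x, and counted; fits bidirectional versus DMSO.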

[12] = APR_HepG2_P-H2AX_72hr: Apredica 72-hour HepG2 Assay for H2AX Phosphorylation (AID 2282916); details: imaging, actives raise or lower the signal;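 also: phospho-histone H2A.x immunostain intensity per cell marking DNA damage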
In short: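 Phospho-H2A.x imaging endpoint in HepG2 after 72 hr compound exposure (0.39–200 uM, duplicate wells). Activity derived by bidirectional curve fitting with DMSO as baseline.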

[13] = APR_HepG2_MitoMembPot_72hr: Apredica 72-hour HepG2 Assay for Mitochondrial Membrane Potential (AID 2282917); details: imaging, actives raise or lower the signal
In short: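 HepG2 cells exposed 72 h to compounds at 0.39–200 uM (0.5% v/v DMSO, duplicates); MitoTracker Red CMXRos 250 nM loaded 30 min before 3.7% formaldehyde fixation, imaged by HCS fluorescence. Bidirectional fit versus DMSO.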

[14] = APR_HepG2_MitoticArrest_72hr: Apredica 72-hour HepG2 Assay for Mitotic Arrest (AID 2282918); details: high-content imaging, actives raise or lower the signal
In short: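 High-content imaging of fixed human HepG2 cells after 72 h compound exposure (0.39–200 uM, duplicates, 0.5% DMSO); mitotic arrest scored from phospho-histone H3 and nuclear Hoechst staining relative to DMSO.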

[15] = APR_HepG2_MicrotubuleCSK_72hr: Apredica 72-hour HepG2 Assay for Microtubule CSK Stabilty (AID 2282919); details: HepG2 microtubule cytoskeleton, high-content imaging, actives raise or lower the signal
In short: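 Ten-point dosing (0.39–200 uM, 0.5% DMSO) of HepG2 for 72 hr, with taxol as the cytoskeletal positive control. The cells were formaldehyde-fixed and then stained with alpha-tubulin/Cy5 and Hoechst. Imaging at 20x used a −2 um Z offset for tubulin.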

[16] = APR_HepG2_P-H2AX_24hr: Apredica 24-hour HepG2 Assay for H2AX Phosphorylation (AID 2282920); details: high-content imaging, actives raise or lower the signal
In short: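 High-content imaging of phospho-histone H2A.x immunofluorescence, nuclei counterstained with Hoechst 33342, in fixed HepG2 cells. Compounds ran 0.39–200 uM in duplicate for 24 h, final DMSO 0.5%. Signal change fitted both directions against DMSO.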

[17] = APR_HepG2_StressKinase_72hr: Apredica 72-hour HepG2 Assay for Stress Kinase (AID 2282921); details: HepG2 stress kinase (phospho-c-Jun) imaging, actives raise or lower the signal
In short: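 Stress kinase signal reflects nuclear phospho-c-Jun staining in fixed, permeabilized cells exposed 72 h to compound at 0.39–200 uM; DMSO-normalized, fitted for increases or decreases.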

[18] = APR_HepG2_StressKinase_24hr: Apredica 24-hour HepG2 Assay for Stress Kinase (AID 2282922); details: HepG2 stress kinase (phospho-c-Jun) imaging, actives raise or lower the signal
In short: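 After 24 hr compound treatment (up to 200 uM, final DMSO 0.5% v/v), HepG2 cells are fixed and multiplex-labeled; phospho-c-Jun intensity is captured by high-content fluorescence imaging and analyzed relative to DMSO.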

[19] = APR_HepG2_p53Act_72hr: Apredica 72-hour HepG2 Assay for p53 Activation (AID 2282923); details: high-content imaging, actives raise or lower the signal;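 also: average cellular p53 protein immunofluorescence intensity in HepG2 cells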
In short: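 Fixed-cell p53 staining (sheep primary, Cy5 secondary) measured by fluorescence imaging following 72 hr treatment at 0.39–200 uM in 0.5% DMSO; DMSO served as negative control and baseline.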

[20] = APR_HepG2_MitoMass_72hr: Apredica 72-hour HepG2 Assay for Mitochondrial Mass (AID 2282924); details: high-content imaging, actives raise or lower the signal;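 also: MitoTracker Red CMXRos stain intensity per cell imaged as mitochondrial mass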
In short: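 Steps: treat HepG2 72 hr (0.39–200 uM, duplicate wells); load MitoTracker Red CMXRos, 250 nM, 30 min; fix with 3.7% formaldehyde, permeabilise with 0.5% Triton X-100; capture images, nuclei via Hoechst 33342; fit bidirectionally against DMSO.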

Measured: AC50

COc1ccc(C)cc1N
inactive: all assays above

CCCCCCCCCCCCCO
active: [4] 138 µM | [5] 117 µM | [6] 107 µM | [10] 52.3 µM | [11] 113 µM | [12] 108 µM | [13] 120 µM | [14] 104 µM
not listed: [2]
inactive: all other assays above

FC(F)(F)C(F)(F)C(F)(F)C(F)(F)C(F)(F)C(F)(F)CCI
not listed: [13]
inactive: all other assays above

CCCCCCOCCO
not listed: [13]
inactive: all other assays above

Cc1cc(=O)[nH]c(=S)[nH]1
inactive: all assays above

CCc1c(C(=O)NN2CCCCC2)nn(-c2ccc(Cl)cc2Cl)c1-c1ccc(Br)cc1
inactive: [3] | [7] | [9] | [12] | [18] | [19]
active: [1] 1.69 µM | [2] 27.9 µM | [4] 21.5 µM | [5] 39 µM | [6] 46.8 µM | [8] 47 µM | [10] 14.6 µM | [11] 27.2 µM | [13] 113 µM | [14] 27.7 µM | [15] 30 µM | [16] 70.4 µM | [17] 32.8 µM | [20] 162 µM

Cc1cccc(C)c1O
inactive: all assays above

CCCCCCCCCCCCCCCC
inactive: all assays above

CCCCC(CC)COC(=O)CC(C(=O)OCC(CC)CCCC)S(=O)(=O)O (centres undefined)
active: [4] 126 µM | [6] 105 µM | [9] 104 µM | [11] 141 µM | [12] 108 µM | [13] 112 µM | [14] 80.8 µM | [16] 102 µM | [19] 103 µM
inactive: all other assays above

COc1cc(-c2nc(NC(=O)c3cc4cc(C)cc(C)c4n3CC(=O)O)sc2CCC2CCCCC2)c(OC)cc1Cl
active: [2] 38.6 µM | [3] 61.4 µM | [4] 29.3 µM | [5] 26.5 µM | [6] 35.1 µM | [7] 15 µM | [8] 14.4 µM | [9] 43.4 µM | [10] 23.4 µM | [11] 26.4 µM | [14] 41.1 µM | [15] 25.2 µM | [16] 38.9 µM | [18] 48.8 µM | [20] 78.6 µM
inactive: [1] | [12] | [13] | [17] | [19]

O=C(OCCCCCOC(=O)c1ccccc1)c1ccccc1
active: [10] 103 µM | [11] 100 µM
not listed: [13]
inactive: all other assays above

CCOC(=O)C(C)(C)Oc1ccc(Cl)cc1
active: [4] 115 µM | [7] 121 µM
not listed: [13]
inactive: all other assays above

CCCCCCC(=O)OCC
not listed: [13]
inactive: all other assays above
